Positions count from the first letter of the chain named. In all, about 24,000 sequences were measured (“enrichment r”: median about 0.99, highest 2% from about 3.7 on). The list comes from a sample in which the highest values are over-represented; it also holds similar and randomly drawn sequences.

Sequences and labels used below:
T1: UNK ZnF1-3 (human, UniProt Q9C0B0 31-174)
T1 sequence: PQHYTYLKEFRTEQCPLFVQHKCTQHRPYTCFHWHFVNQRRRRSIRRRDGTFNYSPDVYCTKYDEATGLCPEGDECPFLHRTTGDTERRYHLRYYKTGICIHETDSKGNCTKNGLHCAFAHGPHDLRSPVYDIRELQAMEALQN

B1: chr14:53325254:53325255:-_ENSG00000073712_ENST00000341590|hu_hu|FALSE|FALSE (ssRNA)
RNA: GGGAGUUCUACAGUCCGACGAUCAACCACUUUGCAAUCUACUUCAGUACAAAUGAAGGACAAUCGUACUUCAUCUGCAAACUCUACGGUGACCAUUUUGAUUUCCCAGUUGACAUUCCACUGUUUCAUGUUGCUGAAACGCCACAACAGAGGAUUGAGCAUCA
B2: 93044292_93044412_1315_3pUTR_ENSMUSG00000027217_ENSMUST00000111265|mouse|control|control (ssRNA)
RNA: GGGAGUUCUACAGUCCGACGAUCAGGAACAGCUGGUCCCAGGCCAGCCCUAGGUCCUUGUAGAGCCCAUGCCCCUUGCUUUAGAGCCUAGGUGAGGCCCCUUCAUGUCUGUCUUUUUUGUUUGUUUGUUUGUUUAUUUAAAAACAACAGAGGAUUGAGCAUCA
B3: chr1:235505951:235505952:+_ENSG00000152904_ENST00000391855|hu_mus|motif|central (ssRNA)
RNA: GGGAGUUCUACAGUCCGACGAUCUUUGUAGGCUUUAGCUUCAAGCUCUCUAAGAGUGUGUCGAGUGUAUGCAAAAGAACCGGCAUCCUCCAGGUACUGCACACAAUACUUUUUAAUAUCUAUAUUCUCUGUUCUCUGGCGCAGCAACAGAGGAUUGAGCAUCA
B4: 52190027_52197400_608_3pUTR_ENSMUSG00000020402_ENSMUST00000102758|mouse|control|control (ssRNA)
RNA: GGGAGUUCUACAGUCCGACGAUCGUUGAUGUGCUCCCUCUUGUACCCUGUCUUGAUUUUAGCAUUUUUUUUCCCAGUGUUCGGCGAGAAUGACGAAUCAAAGGUGAGCUUCAGUCCACGAGCAAGCUGGUCUUCCACAGUGAUCAACAGAGGAUUGAGCAUCA
B5: chr17:60770872:60770873:+_ENSG00000011028_ENST00000303375|hu_hu|hu_hu_hu_mus_True|68_88 (ssRNA)
RNA: GGGAGUUCUACAGUCCGACGAUCUCUUUAAAAAAAAAAAAAAAAAGUUUAAAAACAAUAGCACAUUAUUUAAAAAAAGAACUACAAUAGAGGGUCCGCUUUGAGUUUUUGUUCACAUCGUCCUGCACUGGGACACGGGGACUGCAACAGAGGAUUGAGCAUCA
B6: chr17:60770872:60770873:+_ENSG00000011028_ENST00000303375|hu_hu|hu_hu_hu_mus_True|68_78 (ssRNA)
RNA: GGGAGUUCUACAGUCCGACGAUCUCUUUAAAAAAAAAAAAAAAAAGACAAACAAUAAUAAUGGCACAUUUAAAAAAAGAACUACAAUAGAGGGUCCGCUUUGAGUUUUUGUUCACAUCGUCCUGCACUGGGACACGGGGACUGCAACAGAGGAUUGAGCAUCA
B7: chr17:60770872:60770873:+_ENSG00000011028_ENST00000303375|hu_hu|hu_hu_hu_mus_True|48_68 (ssRNA)
RNA: B5 RNA with U47A, U48C, U49A, A52C, C55U, U87A, A88G, G89A, G91A, U94G
B8: 71650973_71651093_4703_CDS_ENSG00000075292_ENST00000264447|human|control|control (ssRNA)
RNA: GGGAGUUCUACAGUCCGACGAUCGUAAUCCAGUUUAGAAAGCUUGCCUUGCAGGGCUGAGAUCCUUCCACUGCCUCCUCUGGUAAGACUGCUCUGAGUAGGUUUGAAUUUACUGCUGCUUUCUGCCAAGCCUGACCUGGCACUCAACAGAGGAUUGAGCAUCA
B9: chr9:14812383:14812384:-_ENSMUSG00000031934_ENSMUST00000164273|mus_mus|mus_mus_mus_hu_True|38_108 (ssRNA)
RNA: GGGAGUUCUACAGUCCGACGAUCAUAGCUCAAGUAGAUACACGCUAACAGUAUAAUGAUGAGUGUCAGCAGGCGGCAGCUAAUGUACUUGAUGAUUAAAUGACUAGAAUUUUUCUUUGUCUUCAAGUACUGCUCCACAAUUGGCAACAGAGGAUUGAGCAUCA
B10: chr13:120183613:120183614:-_ENSMUSG00000025453_ENSMUST00000099149|mus_hu|FALSE|FALSE (ssRNA)
RNA: GGGAGUUCUACAGUCCGACGAUCGUAAAUAAAACUAAUCAGCGUUCCUGAUGUCUUUAAAAGGUCAGCUUCAUGAACACCUAAUGUUGGAUUAACCAUAGGGGCUCGCACUUUGACCACCAAAUCAGAAGCCAGCACUUCCUUCAACAGAGGAUUGAGCAUCA
B11: chr7:34927866:34927867:-_ENSMUSG00000052997_ENSMUST00000102746|mus_mus|FALSE|FALSE (ssRNA)
RNA: GGGAGUUCUACAGUCCGACGAUCGCUUUUGGCAGCAUCUUCAGCUUGUUUUGGCCCCACUUUUUCAGGGCUGUCACCAACUACUUCAAAUUCAACAUCCUUUCCAAGAUCUUCACUAUGAAGAAUGUUGAUCAGCAAAGUAUACAACAGAGGAUUGAGCAUCA
B12: chr6:52144354:52144355:-_ENSG00000112118_ENST00000229854|hu_hu|FALSE|FALSE (ssRNA)
RNA: GGGAGUUCUACAGUCCGACGAUCGGCUGGGGCCUUCUCCGGCAUCUCCUGGAUGGUGAUGGUCUGGUGAUCCUUGUAGACAGAAAGGCCAUAUUCUGUCUCAAGGGGAUUGUUCUCCUCAUCCUUGGUAGGAUAGACAGAGCUCAACAGAGGAUUGAGCAUCA
B13: chrX:15845472:15845473:-_ENSG00000182287_ENST00000329235|hu_hu|motif|central (ssRNA)
RNA: GGGAGUUCUACAGUCCGACGAUCCCACAAGAAGUCAUCAACAAGGGAGGAGAGUUAUGUCAGUCCAAUUUCUUCAAGAACACGGCGUGGGGUUUCAGCUUCCUCCUGCAGUAGAUCAGCCUGCUCAAUUGCUUUAAGGACAUUCAACAGAGGAUUGAGCAUCA
B14: chr16:45382771:45382772:-_ENSMUSG00000022661_ENSMUST00000163230|mus_mus|mus_mus_mus_hu_True|1_78 (ssRNA)
RNA: GGGAGUUCUACAGUCCGACGAUCCUGGGUCAUGUUAUAAGACAAAUGGACAGGGAGAGCAUGCUUUUCAAAAAAUGUGAGCUAUUGUCUAAGACUAACAAUAUUUAUCUAGCUAUAAAAAUAAGUUAAAUGAAUAAACAUUACCAACAGAGGAUUGAGCAUCA
B15: chr15:42481402:42481403:-_ENSG00000166887_ENST00000318006|hu_hu|FALSE|FALSE (ssRNA)
RNA: GGGAGUUCUACAGUCCGACGAUCCUUUGAAACCGUAGUGAUUUGUUGAAAUGUCAAUAGGUCAUGGACAUAAAUGUUAUUUUCUAACAAGCUGACCAGAAUCUUAAACUGGGAAACCACAUGGAUCUGCUGAAUCUUUUUGGACAACAGAGGAUUGAGCAUCA
B16: chr2:121258011:121258012:+_ENSMUSG00000027248_ENSMUST00000028683|mus_mus|FALSE|FALSE (ssRNA)
RNA: GGGAGUUCUACAGUCCGACGAUCCUUGCCUUGUAUCAAAUCUUUAUUAUCUUCCGUCAUAUGAGGACAGAGACCAAAAAUGCUAUCCUGAAUAAAUUUCUUGAUCUUGCCACUGGUCAUUUUCUUUUCAGUAUAUGCCACAGUCAACAGAGGAUUGAGCAUCA
B17: chr16:45382771:45382772:-_ENSMUSG00000022661_ENSMUST00000163230|mus_mus|mus_mus_mus_hu_True|18_78 (ssRNA)
RNA: GGGAGUUCUACAGUCCGACGAUCCUGGGUCAUGUUAUAAGACAAAUGGACAGGGAGAGCAUGCUUUUCAAAAAAUGUGAGCUAUUGUCUAAGACUAACAAUAUUUAUCUAGCUAUAUAAAAAUAAGAAAUGAAUAAGUUAAGACAACAGAGGAUUGAGCAUCA
B18: chr16:45382771:45382772:-_ENSMUSG00000022661_ENSMUST00000163230|mus_mus|mus_mus_mus_hu_True|8_78 (ssRNA)
RNA: GGGAGUUCUACAGUCCGACGAUCCUGGGUCAUGUUAUAAGACAAAUGGACAGGGAGAGCAUGCUUUUCAAAAAAUGUGAGCUAUUGUCUAAGACUAACAAUAUUUAUCUAGCUAUAAAAAUAAGUUUUAAAUGGACGUUAAGACAACAGAGGAUUGAGCAUCA
B19: 83126405_83126525_1642_CDS_ENSMUSG00000058881_ENSMUST00000071233|mouse|control|control (ssRNA)
RNA: GGGAGUUCUACAGUCCGACGAUCCCGGGGAUCAAGGUGGCCAGAAAGCAUGGGGUCCCCAGGUACACUGGCCCUCUUCCUCGGGGGAGCUUGGGUAGCCGGAGCAUCCUGUUCACGCUUGCGUUUUUCCUGGCUCACCAGUAUCAACAGAGGAUUGAGCAUCA
B20: chr7:54825262:54825263:-_ENSG00000132432_ENST00000352861|hu_hu|hu_hu_hu_mus_False|18_38 (ssRNA)
RNA: GGGAGUUCUACAGUCCGACGAUCCUGCCGGCUGGGCUCCACAAACUGCAUUACCUGAUCCAUGUUUGUUGGAUGGCGGAUUGAGAGCGUAGAGACAACGUAGCACUGAGAGAACCGGAUGGAGGCCAACCGGAAGCUGGCAACCAACAGAGGAUUGAGCAUCA
B21: chr2:42543136:42543137:+_ENSG00000143924_ENST00000318522|hu_mus|FALSE|FALSE (ssRNA)
RNA: GGGAGUUCUACAGUCCGACGAUCAUCUACUGAGUAGCGCAUCACAGACAGCUGCUCAUUGCCAUCCGUGUGGAUUGACACCAGAUCUCUUGUUUCUGCAUCCAGAACAAACCACCUGCCUGAGUGCGUUCCAAUGGCUACCACCAACAGAGGAUUGAGCAUCA
B22: chr19:8913615:8913616:-_ENSMUSG00000071658_ENSMUST00000096259|mus_hu|mus_mus_mus_hu_False|48_78 (ssRNA)
RNA: GGGAGUUCUACAGUCCGACGAUCAGGGUACCAAAACCUUCUGCCUGAAAUGGGUGCCCCACCCUGCAGGGAGUUGCAGCUGAAAGUAUCCGUAGCAGAAGCAGUGACUAUACGAAAGGAGGCCCCUGGGGAGGGCCAGGCCAGCAACAGAGGAUUGAGCAUCA

The target in this experiment is T1, UNK ZnF1-3. Kind of experiment: nsRBNS (natural sequence RNA bind-n-seq); RBNS binding buffer (assumed for nsRBNS): 25 mM Tris pH 7.5, 150 mM KCl, 3 mM MgCl2, 0.01% Triton X-100, 500 ug/ml BSA, 20 U/ml SUPERase-In, 4 C; UNK is unkempt and MSI1 is Musashi-1; names of the RNAs are library labels; protein concentration not given here; high values mean tight binding.
For the molecule B1, the binding signal was found to be 0.398 enrichment R.

Regarding B2, the binding signal came out at 0.554 enrichment R.

Regarding B3, the binding signal is 1.14 enrichment R.

B4 gave a binding signal of 0.961 enrichment R.

B5: the binding signal turned out to be 6.65 enrichment R.

B6: the binding signal was 5.39 enrichment R.

B7 registered a binding signal of 5.29 enrichment R.

As for B8, the binding signal turned out to be 0.641 enrichment R.

Molecule B9 had a binding signal of 0.675 enrichment R.

For the molecule B10, the binding signal was determined as 0.662 enrichment R.

B11 registered a binding signal of 0.727 enrichment R.

B12 showed a binding signal of 0.84 enrichment R.

The molecule B13 gave a binding signal of 1.51 enrichment R.

Molecule B14 came in with a binding signal of 4.46 enrichment R.

As to B15, the binding signal came to 0.563 enrichment R.

B16 came in with a binding signal of 1.28 enrichment R.

Molecule B17 displayed a binding signal of 10 enrichment R.

With B18, the binding signal was found to be 5.26 enrichment R.

B19 came in with a binding signal of 0.53 enrichment R.

As to B20, the binding signal is 0.908 enrichment R.

In turn, B21 gave a binding signal of 0.836 enrichment R.

B22 showed a binding signal of 1.24 enrichment R.

Values taken from publication PMC12136788.
